Sampled rows, rich in hits. Any-hit rate of the full collection: about 19%.
DT40 TDP1 no CPT = qHTS for Inhibitors of human tyrosyl-DNA phosphodiesterase 1 (TDP1): qHTS in cells in absence of CPT; 15% of 420,000 active; DT40 Tdp1-/- hTDP1 cells, no CPT, ATP luminescence, 48 h; Potency, µM (highest dose often 46.2 µM), for the others: at the highest dose activity change, negative = growth inhibition, actives largely listed as inhibitors; AID 686978, 2013; further: potency means the concentration at half of the fitted maximal effect; nearly all actives have a fitted effect of over 55% in size
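A cellular qHTS used chicken DT40 cells lacking endogenous Tdp1 but carrying stably transfected human TDP1. Compounds were applied without camptothecin, and cell growth kinetics were judged by ATP-dependent luminescence after ≥48 hr.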
HT1080 IDH1KD tx = toxicity to HT-1080 IDH1 knockdown cells (counter line). HT-1080 IDH1 knockdown viability, ATP luminescence, 48 h. Potency, µM (series often up to 46.1 µM), for the others: at the top dose activity, negative = toxicity, usual class: cytotoxic. 2% of 360,000 active. AID 686971;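 further: potency means the concentration at half of the fitted maximal effect; 0% = DMSO wells and -100% = cell-free medium wells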
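CellTiter-Glo luminescence after 48 h compound exposure at 37 degrees C of IDH1-knockdown HT-1080 cells in 5% FBS RPMI. %Activity scaled between DMSO wells and cell-free media wells, with curves fitted and assigned curve classes.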
IL-1B inflam inh = inflammasome signaling inhibition, IL-1 beta readout | THP-1 LPS/ATP IL-1B secretion, AlphaLISA, 16 h; active compounds read low | activity change, % at 57.5 µM | 4.7% of 360,000 active | AID 743279; in the data active means activity change below about -50%; inconclusive means mostly about -30% to -49%
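Secreted IL-1B measured by AlphaLISA bead assay after 16 h compound exposure of THP-1 cells; compounds (final up to 57.5 uM) added 1 h before LPS (250 ng/mL) and ATP (1.25 mM) stimulation; lower signal means less secretion.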
HT1080NT lethal = kills 2HG-producing HT-1080-NT fibrosarcoma cells | HT-1080-NT fibrosarcoma viability, CellTiter-Glo ATP luminescence, 48 h | Potency, µM (highest dose often 46.1 µM), without a hit: at the top dose activity, negative = less viability, hits mostly cytotoxic | 1.6% of 360,000 active;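 further: NT is the 2HG producing partner of a matched IDH1 knockdown line; potency means the concentration at half of the fitted maximal effect; 0% = DMSO-treated cells and -100% = media-only wells without cells; nearly all actives have a fitted effect of over 55% in size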
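Fibrosarcoma NT cells, 750 per well in 5% FBS RPMI, were exposed to compound for 48 hours. Viability: CellTiter-Glo luminescence.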
DT40 TDP1 CPT = growth inhibition of DT40 Tdp1-/-;hTDP1 cells with camptothecin (screen for TDP1 inhibitors); Potency, µM (series often up to 46.2 µM), inactives show top-dose activity change, negative = growth inhibition, actives largely listed as inhibitors; chicken DT40 Tdp1-/-;hTDP1 cells + 20 nM CPT, ATP luminescence, 48 h; AID 686979; 12% of 420,000 active; further: potency means the concentration at half of the fitted maximal effect; nearly all actives have a fitted effect of over 55% in size
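Cell growth measured by CellTiter-Glo luminescence after a minimum 48 h, 37 C compound exposure with 20 nM CPT in Tdp1-knockout DT40 cells stably expressing hTDP1, seeded 400/well; qHTS titration format.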
* = called active by the depositor; [ ] = dose if it differs, or a comment. Unless noted, the call rests on the fitted dose curve; in most records, active means well fitted curve in the direction sought with a large enough effect; inconclusive means small, poorly fitted or top-dose-only effect, or another doubt; inactive means no such curve, though single readings can be large; an effect the other way counts as inactive or inconclusive. Unless noted, on the % scale 0 is the no-effect control and ±100 the full control effect.

Results for CCN1CCCC1CNC(=O)c1cc2c(-c3ccc(Cl)cc3)nn(C)c2s1 (stereo unspecified) ?
DT40 TDP1 no CPT: 18µM*; HT1080 IDH1KD tx: 21µM*; IL-1B inflam inh: -85*; HT1080NT lethal: 26µM*; DT40 TDP1 CPT: 18µM*

Results for Cc1cc(C)c(C)c(OCCCCN(C)Cc2ccccc2)c1 ?
DT40 TDP1 no CPT: 21µM*; HT1080 IDH1KD tx: -18%; IL-1B inflam inh: -19; HT1080NT lethal: -21%; DT40 TDP1 CPT: inconclusive

How did Cc1ccc(NC(=O)c2cc3c(=O)n(Cc4cccnc4)ccc3nc2C)cc1F do in these assays?
DT40 TDP1 no CPT: -19%; DT40 TDP1 CPT: -12%

How did CCOc1cc2[nH]c(=O)n(Cc3ccc(C(=O)NCCOC)cc3)c(=O)c2cc1OCC do in these assays?
DT40 TDP1 no CPT: -10%; HT1080 IDH1KD tx: -2%; IL-1B inflam inh: -22; HT1080NT lethal: 2%; DT40 TDP1 CPT: -1%

What do the screens show for `O=C(Cc1ccc(Cl)cc1)N/N=C1\CCCc2ccccc21`?
DT40 TDP1 no CPT: 23µM*; HT1080 IDH1KD tx: -4%; IL-1B inflam inh: 20; HT1080NT lethal: 4%; DT40 TDP1 CPT: inconclusive

Results for Cc1ccc(C(C)C)c(OCc2nnc(SCC(=O)Nc3ncc(C)s3)n2C)c1 ?
DT40 TDP1 no CPT: inconclusive; HT1080 IDH1KD tx: 5%[9.24 µM]; IL-1B inflam inh: 13; HT1080NT lethal: -2%; DT40 TDP1 CPT: 18µM*

How did C=CCOc1ccc(/C=C/C(=O)OCC(=O)N(C)CC(=O)Nc2ccccc2Cl)cc1 do in these assays?
DT40 TDP1 no CPT: inconclusive; HT1080 IDH1KD tx: 1%; IL-1B inflam inh: -23; HT1080NT lethal: 0%; DT40 TDP1 CPT: -25%

What do the screens show for `COc1ccc(CCCN2CCC(CN3C(=S)NC[C@@H]3Cc3ccccc3)CC2)cc1OC`?
DT40 TDP1 no CPT: -14%; HT1080 IDH1KD tx: -1%; IL-1B inflam inh: 5; HT1080NT lethal: -3%; DT40 TDP1 CPT: -1%

Results for Cc1cc(N2CCOCC2)n2ncc(-c3ccc(Cl)cc3)c2n1 ?
DT40 TDP1 no CPT: -16%; HT1080 IDH1KD tx: 9%; IL-1B inflam inh: 15; HT1080NT lethal: 24%; DT40 TDP1 CPT: 1%

What do the screens show for `CNS(=O)(=O)c1ccc2ccccc2c1`?
DT40 TDP1 no CPT: 5%; HT1080 IDH1KD tx: 3%; IL-1B inflam inh: -16; HT1080NT lethal: 20%; DT40 TDP1 CPT: -5%

How did CC1(C(=O)NS(=O)(=O)c2ccc(Cl)s2)CCN1C(=O)Cc1ccc(Cl)cc1Cl (stereo unspecified) do in these assays?
DT40 TDP1 no CPT: -4%; HT1080 IDH1KD tx: 0%; IL-1B inflam inh: 22; HT1080NT lethal: -1%; DT40 TDP1 CPT: -14%

What do the screens show for `CCN(CC(=O)NCc1cccs1)C(=O)c1cccc(S(=O)(=O)N(CC)c2ccccc2)c1`?
DT40 TDP1 no CPT: 23µM*; HT1080 IDH1KD tx: 0%; IL-1B inflam inh: 9; HT1080NT lethal: -5%; DT40 TDP1 CPT: inconclusive

How did CN(c1ccc(/C=C/c2ccccc2)cc1)P1(=O)NCCCO1 (stereo unspecified) do in these assays?
DT40 TDP1 no CPT: -9%; DT40 TDP1 CPT: -16%

What do the screens show for `COc1ccc(N2CCN(C(C)C(=O)N(C)Cc3ccccc3)CC2)cc1` (stereo unspecified)?
DT40 TDP1 no CPT: -4%; HT1080 IDH1KD tx: -5%; IL-1B inflam inh: -14; HT1080NT lethal: 18%; DT40 TDP1 CPT: 1%

Results for Cc1ccc(C)c(NC(=O)/C(C#N)=C/c2ccc[nH]2)c1 ?
DT40 TDP1 no CPT: -22%; HT1080 IDH1KD tx: -16%; IL-1B inflam inh: -1; HT1080NT lethal: -16%; DT40 TDP1 CPT: 18µM*

How did COc1ccc(N2C(=O)CC(Sc3nc(C)cc(C)c3C#N)C2=O)cc1 (stereo unspecified) do in these assays?
DT40 TDP1 no CPT: -17%; HT1080 IDH1KD tx: -25%; IL-1B inflam inh: 1; HT1080NT lethal: -2%; DT40 TDP1 CPT: -2%

How did Cc1nnc(N2CCN(c3ccc(Cl)cc3)CC2)c2c1nnn2Cc1ccc(F)cc1 do in these assays?
DT40 TDP1 no CPT: 2.6µM*; DT40 TDP1 CPT: inconclusive

How did Cc1nn(CC(=O)N/N=C/c2cccs2)c(C)c1[N+](=O)[O-] do in these assays?
DT40 TDP1 no CPT: -28%; HT1080 IDH1KD tx: 3%; IL-1B inflam inh: -24; HT1080NT lethal: 8%; DT40 TDP1 CPT: 3%

Results for N#Cc1c(-c2ccccc2)nc(SCc2nc(N)nc(N3CCCCC3)n2)[nH]c1=O ?
DT40 TDP1 no CPT: inconclusive; HT1080 IDH1KD tx: inconclusive; IL-1B inflam inh: 0; HT1080NT lethal: -5%; DT40 TDP1 CPT: 12µM*

Results for CCN(CC)c1ccc(C(=O)N/N=C(\C)c2ccc(OC)c(OC)c2)cc1 ?
DT40 TDP1 no CPT: 26µM*; HT1080 IDH1KD tx: inconclusive; IL-1B inflam inh: 6; HT1080NT lethal: -13%; DT40 TDP1 CPT: -4%

What do the screens show for `CC(=O)OCC1OC(n2ncc(=O)n(Cc3ccccc3)c2=O)C(OC(C)=O)C1OC(C)=O` (stereo unspecified)?
DT40 TDP1 no CPT: -18%; HT1080 IDH1KD tx: 14%; IL-1B inflam inh: 27; HT1080NT lethal: 8%; DT40 TDP1 CPT: 12%

Results for Cc1cc(N2CCC(C)CC2)nc2ccc(NC(=O)/C=C/c3cccc(Cl)c3)cc12 ?
DT40 TDP1 no CPT: 4.1µM*; DT40 TDP1 CPT: 6.5µM*

Results for COC(=O)c1ccc2c(c1)C(C)(C)C(/C=C/c1ccccc1O)=[N+]2C ?
DT40 TDP1 no CPT: 3.2µM*; HT1080 IDH1KD tx: 3.5µM*; IL-1B inflam inh: -100*; HT1080NT lethal: 4.5µM*; DT40 TDP1 CPT: 3.2µM*

Results for O=C(CCl)Nc1ncc(S(=O)(=O)c2ccc([N+](=O)[O-])cc2)s1 ?
DT40 TDP1 no CPT: 16µM*; HT1080 IDH1KD tx: -19%; IL-1B inflam inh: inconclusive; HT1080NT lethal: inconclusive; DT40 TDP1 CPT: 29µM*

How did COc1ccc(C2c3c(ncn(CCCN4CCOCC4)c3=N)Oc3ccc4ccccc4c32)cc1OC (stereo unspecified) do in these assays?
DT40 TDP1 no CPT: 13µM*; HT1080 IDH1KD tx: -29%; IL-1B inflam inh: 0; HT1080NT lethal: 0%; DT40 TDP1 CPT: 23µM*

What do the screens show for `CNC(=S)N/N=C(\C)c1ccc(C(C)(C)C)cc1`?
DT40 TDP1 no CPT: -1%; HT1080 IDH1KD tx: -3%; IL-1B inflam inh: -13; HT1080NT lethal: -1%; DT40 TDP1 CPT: -6%

What do the screens show for `Cc1ccc(C)c(N2CCN(C(=O)C3CCC(CNS(=O)(=O)c4ccc(Br)s4)CC3)CC2)c1` (stereo unspecified)?
DT40 TDP1 no CPT: 5.8µM*; DT40 TDP1 CPT: 5.8µM*

Bioassay records: PubChem, National Center for Advancing Translational Sciences (NCATS)
